# Reference: the supplement of paper PMC8728848
# Only a selection was taken, and the strongest signals are over-represented in it overall.
# B1: OGAN (protein)
# chain: MVQKESQATLEERESELSSNPAASAGASLEPPAAPAPGEDNPAGAGGAAVAGAAGGARRFLCGVVEGFYGRPWVMEQRKELFRRLQKWELNTYLYAPKDDYKHRMFWREMYSVEEAEQLMTLISAAREYEIEFIYAISPGLDITFSNPKEVSTLKRKLDQVSQFGCRSFALLFNDIDHNMCAADKEVFSSFAHAQVSITNEIYQYLGEPETFLFCPTEYCGTFCYPNVSQSPYLRTVGEKLLPGIEVLWTGPKVVSKEIPVESIEEVSKIIKRAPVIWDNIHANDYDQKRLFLGPYKGRSTELIPRLKGVLTNPNCEFEANYVAIHTLATWYKSNMNGVRKDVVMTDSEDSTVSIQIKLENEGSDEDIETDVLYSPQMALKLALTEWLQEFGVPHQY
# Columns and labels:
# Assay in all cases: glycan array binding signal (z-score within array); higher = stronger binding
# Settings in all cases: glycan notation: IUPAC condensed, linker removed
# [1] = biological target: Fuc(a1-2)Gal(b1-3)[Fuc(a1-4)]GlcNAc(b1-2)Man(a1-3)[Fuc(a1-2)Gal(b1-3)[Fuc(a1-4)]GlcNAc(b1-2)Man(a1-3)]Man(b1-4)GlcNAc(b1-4)GlcNAc
# Summary of the method: (§1)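 Columns mapping to the same glycan were averaged after glycan names were converted to IUPAC-condensed notation. The data come from 3228 arrays in the Consortium for Functional Glycomics database, limited to those with an available protein sequence. Binding is reported as a within-array Z-score averaged across arrays of one protein sequence and across linkers.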
# [2] = biological target: Fuc(a1-2)Gal(b1-4)GlcNAc(b1-2)Man(a1-3)[Fuc(a1-2)Gal(b1-4)GlcNAc(b1-2)Man(a1-6)]Man(b1-4)GlcNAc(b1-4)[Fuc(a1-6)]GlcNAc
# Summary of the method: as §1
# [3] = biological target: Fuc(a1-2)Gal(b1-4)GlcNAc(b1-2)[Fuc(a1-2)Gal(b1-4)GlcNAc(b1-4)]Man(a1-3)[Fuc(a1-2)Gal(b1-4)GlcNAc(b1-2)Man(a1-6)]Man(b1-4)GlcNAc(b1-4)GlcNAc
# Summary of the method: as §1
# [4] = biological target: Fuc(a1-2)Gal(b1-4)GlcNAc(b1-3)[Fuc(a1-2)Gal(b1-4)GlcNAc(b1-6)]GalNAc
# Summary of the method: as §1
# [5] = biological target: Fuc(a1-2)Gal6S(b1-3)GlcNAc6S
# Summary of the method: as §1
# [6] = biological target: Fuc(a1-2)[Gal(a1-3)]Gal(b1-3)GalNAc
# Summary of the method: as §1
# [7] = biological target: Fuc(a1-2)[Gal(a1-3)]Gal(b1-4)GlcNAc(b1-3)[Fuc(a1-2)[Gal(a1-3)]Gal(b1-4)GlcNAc(b1-6)]GalNAc
# Summary of the method: as §1
# [8] = biological target: Fuc(a1-2)[GalNAc(a1-3)]Gal(b1-3)GalNAc(a1-3)[Fuc(a1-2)]Gal(b1-4)GlcNAc
# Summary of the method: as §1
# [9] = biological target: Fuc(a1-2)[GalNAc(a1-3)]Gal(b1-3)GalNAc(b1-3)Gal(a1-4)Gal(b1-4)Glc
# Summary of the method: as §1
# [10] = biological target: Fuc(a1-2)[GalNAc(a1-3)]Gal(b1-4)GlcNAc
# Summary of the method: as §1
# [11] = biological target: Fuc(a1-2)[GalNAc(a1-3)]Gal(b1-4)GlcNAc(b1-3)Gal(b1-4)GlcNAc(b1-3)Gal(b1-4)GlcNAc
# Summary of the method: as §1
# [12] = biological target: Fuc(a1-2)[GalNAc(a1-3)]Gal(b1-4)[Fuc(a1-3)]GlcNAc
# Summary of the method: as §1
# [13] = biological target: Fuc(a1-2)[GalNAc(a1-4)]Gal(b1-4)GlcNAc
# Summary of the method: as §1
# [14] = biological target: Fuc(a1-3)[Gal(b1-4)]GlcNAc6S
# Summary of the method: as §1
# [15] = biological target: Fuc(a1-3)[Gal3S(b1-4)]GlcNAc
# Summary of the method: as §1
# [16] = biological target: Fuc(a1-3)[Gal3S(b1-4)]GlcNAc6S
# Summary of the method: as §1
# [17] = biological target: Gal(a1-3)Gal(b1-4)GlcNAc(b1-2)Man
# Summary of the method: as §1
# [18] = biological target: Gal(a1-3)Gal(b1-4)[Fuc(a1-3)]GlcNAc(b1-2)Man(a1-3)[Gal(a1-3)Gal(b1-4)[Fuc(a1-3)]GlcNAc(b1-2)Man(a1-6)]Man(b1-4)GlcNAc(b1-4)GlcNAc
# Summary of the method: as §1
# [19] = biological target: Gal(b1-3)GalNAc(b1-4)Gal(b1-4)Glc
# Summary of the method: as §1
# [20] = biological target: Gal(b1-3)GlcNAc(b1-2)Man(a1-3)[Gal(b1-3)GlcNAc(b1-2)Man(a1-6)]Man(b1-4)GlcNAc(b1-4)[Fuc(a1-6)]GlcNAc
# Summary of the method: as §1
# [21] = biological target: Gal(b1-3)GlcNAc(b1-3)Gal(b1-4)GlcNAc(b1-2)[Gal(b1-3)GlcNAc(b1-3)Gal(b1-4)GlcNAc(b1-6)]Man(a1-6)[Gal(b1-3)GlcNAc(b1-3)Gal(b1-4)GlcNAc(b1-2)Man(a1-3)]Man(b1-4)GlcNAc(b1-4)[Fuc(a1-6)]GlcNAc
# Summary of the method: as §1
# [22] = biological target: Gal(b1-3)[Fuc(a1-4)]GlcNAc(b1-2)Man
# Summary of the method: as §1
# [23] = biological target: Gal(b1-4)GlcNAc(b1-2)Man(a1-3)[Gal(b1-4)GlcNAc(b1-2)Man(a1-6)][Gal(b1-4)GlcNAc(b1-4)]Man(b1-4)GlcNAc(b1-4)[Fuc(a1-6)]GlcNAc
# Summary of the method: as §1
# [24] = biological target: Gal(b1-4)GlcNAc(b1-3)Gal(b1-4)GlcNAc(b1-2)[Gal(b1-4)GlcNAc(b1-3)Gal(b1-4)GlcNAc(b1-6)]Man(a1-6)[Gal(b1-4)GlcNAc(b1-3)Gal(b1-4)GlcNAc(b1-2)Man(a1-3)]Man(b1-4)GlcNAc(b1-4)[Fuc(a1-6)]GlcNAc
# Summary of the method: as §1
# [25] = biological target: Gal(b1-4)GlcNAc(b1-3)Gal(b1-4)GlcNAc(b1-3)Gal(b1-4)GlcNAc(b1-2)[Gal(b1-4)GlcNAc(b1-3)Gal(b1-4)GlcNAc(b1-3)Gal(b1-4)GlcNAc(b1-6)]Man(a1-6)[Gal(b1-4)GlcNAc(b1-3)Gal(b1-4)GlcNAc(b1-3)Gal(b1-4)GlcNAc(b1-2)Man(a1-3)]Man(b1-4)GlcNAc(b1-4)[Fuc(a1-6)]GlcNAc
# Summary of the method: as §1
# [26] = biological target: Gal(b1-4)GlcNAc(b1-3)Gal(b1-4)GlcNAc(b1-3)Gal(b1-4)GlcNAc(b1-3)Gal(b1-4)GlcNAc(b1-3)Gal(b1-4)GlcNAc(b1-2)Man(a1-3)[Gal(b1-4)GlcNAc(b1-3)Gal(b1-4)GlcNAc(b1-3)Gal(b1-4)GlcNAc(b1-3)Gal(b1-4)GlcNAc(b1-3)Gal(b1-4)GlcNAc(b1-2)Man(a1-6)]Man(b1-4)GlcNAc(b1-4)[Fuc(a1-6)]GlcNAc
# Summary of the method: as §1
# [27] = biological target: Gal(b1-4)GlcNAc(b1-3)[GlcNAc(b1-6)]Gal(b1-4)GlcNAc
# Summary of the method: as §1
# [28] = biological target: Gal(b1-4)GlcNAc(b1-6)GalNAc
# Summary of the method: as §1
# [29] = biological target: Gal3S(b1-4)GlcNAc
# Summary of the method: as §1
binder,measurement,setting,value
B1,glycan array binding signal (z-score),[1],0.055
same,glycan array binding signal (z-score),[2],-0.047
same,glycan array binding signal (z-score),[3],-0.036
same,glycan array binding signal (z-score),[4],-0.036
same,glycan array binding signal (z-score),[5],0.263
same,glycan array binding signal (z-score),[6],0.104
same,glycan array binding signal (z-score),[7],0.056
same,glycan array binding signal (z-score),[8],23.3
same,glycan array binding signal (z-score),[9],7.17
same,glycan array binding signal (z-score),[10],-0.083
same,glycan array binding signal (z-score),[11],-0.044
same,glycan array binding signal (z-score),[12],-0.028
same,glycan array binding signal (z-score),[13],-0.033
same,glycan array binding signal (z-score),[14],-0.052
same,glycan array binding signal (z-score),[15],0.055
same,glycan array binding signal (z-score),[16],-0.076
same,glycan array binding signal (z-score),[17],-0.037
same,glycan array binding signal (z-score),[18],-0.048
same,glycan array binding signal (z-score),[19],-0.029
same,glycan array binding signal (z-score),[20],-0.064
same,glycan array binding signal (z-score),[21],0.166
same,glycan array binding signal (z-score),[22],-0.036
same,glycan array binding signal (z-score),[23],-0.086
same,glycan array binding signal (z-score),[24],-0.01
same,glycan array binding signal (z-score),[25],-0.03
same,glycan array binding signal (z-score),[26],-0.001
same,glycan array binding signal (z-score),[27],-0.059
same,glycan array binding signal (z-score),[28],-0.053
same,glycan array binding signal (z-score),[29],-0.067
